# Data: ChEMBL document CHEMBL1961873, “Compounds: GSK PKIS; Assays: Nanosyn kinase panel” (2012)
# Experiments:
# [1] = target: T1, Inhibitor of nuclear factor kappa-B kinase subunit epsilon (Homo sapiens) (UniProt Q14164); conditions: at 1 µM;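 further: reported values are averaged percent inhibition figures against human IKKε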
# T1 sequence (whole entry): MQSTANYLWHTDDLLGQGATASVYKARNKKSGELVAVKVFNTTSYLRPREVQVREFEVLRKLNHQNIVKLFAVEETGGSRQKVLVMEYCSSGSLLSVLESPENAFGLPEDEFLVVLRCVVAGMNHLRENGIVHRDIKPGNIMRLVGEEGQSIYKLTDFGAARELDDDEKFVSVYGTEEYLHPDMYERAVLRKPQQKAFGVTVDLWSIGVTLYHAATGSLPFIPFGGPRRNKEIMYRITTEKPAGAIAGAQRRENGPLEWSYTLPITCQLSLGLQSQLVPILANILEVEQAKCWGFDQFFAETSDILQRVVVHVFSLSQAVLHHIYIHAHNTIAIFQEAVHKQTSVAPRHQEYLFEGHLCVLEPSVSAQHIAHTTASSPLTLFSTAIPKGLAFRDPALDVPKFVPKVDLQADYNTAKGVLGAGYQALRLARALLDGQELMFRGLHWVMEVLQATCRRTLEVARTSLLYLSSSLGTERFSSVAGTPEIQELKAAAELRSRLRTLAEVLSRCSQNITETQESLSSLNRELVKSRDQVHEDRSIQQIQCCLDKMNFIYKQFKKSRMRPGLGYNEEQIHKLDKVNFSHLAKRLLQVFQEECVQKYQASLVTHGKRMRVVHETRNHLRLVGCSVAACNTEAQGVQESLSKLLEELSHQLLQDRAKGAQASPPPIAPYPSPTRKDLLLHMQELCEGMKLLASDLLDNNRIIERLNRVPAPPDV
# [2] = target: T2, Serine/threonine-protein kinase Nek1 (Homo sapiens) (UniProt Q96PY6); conditions: at 0.1 µM
# T2 sequence (whole entry): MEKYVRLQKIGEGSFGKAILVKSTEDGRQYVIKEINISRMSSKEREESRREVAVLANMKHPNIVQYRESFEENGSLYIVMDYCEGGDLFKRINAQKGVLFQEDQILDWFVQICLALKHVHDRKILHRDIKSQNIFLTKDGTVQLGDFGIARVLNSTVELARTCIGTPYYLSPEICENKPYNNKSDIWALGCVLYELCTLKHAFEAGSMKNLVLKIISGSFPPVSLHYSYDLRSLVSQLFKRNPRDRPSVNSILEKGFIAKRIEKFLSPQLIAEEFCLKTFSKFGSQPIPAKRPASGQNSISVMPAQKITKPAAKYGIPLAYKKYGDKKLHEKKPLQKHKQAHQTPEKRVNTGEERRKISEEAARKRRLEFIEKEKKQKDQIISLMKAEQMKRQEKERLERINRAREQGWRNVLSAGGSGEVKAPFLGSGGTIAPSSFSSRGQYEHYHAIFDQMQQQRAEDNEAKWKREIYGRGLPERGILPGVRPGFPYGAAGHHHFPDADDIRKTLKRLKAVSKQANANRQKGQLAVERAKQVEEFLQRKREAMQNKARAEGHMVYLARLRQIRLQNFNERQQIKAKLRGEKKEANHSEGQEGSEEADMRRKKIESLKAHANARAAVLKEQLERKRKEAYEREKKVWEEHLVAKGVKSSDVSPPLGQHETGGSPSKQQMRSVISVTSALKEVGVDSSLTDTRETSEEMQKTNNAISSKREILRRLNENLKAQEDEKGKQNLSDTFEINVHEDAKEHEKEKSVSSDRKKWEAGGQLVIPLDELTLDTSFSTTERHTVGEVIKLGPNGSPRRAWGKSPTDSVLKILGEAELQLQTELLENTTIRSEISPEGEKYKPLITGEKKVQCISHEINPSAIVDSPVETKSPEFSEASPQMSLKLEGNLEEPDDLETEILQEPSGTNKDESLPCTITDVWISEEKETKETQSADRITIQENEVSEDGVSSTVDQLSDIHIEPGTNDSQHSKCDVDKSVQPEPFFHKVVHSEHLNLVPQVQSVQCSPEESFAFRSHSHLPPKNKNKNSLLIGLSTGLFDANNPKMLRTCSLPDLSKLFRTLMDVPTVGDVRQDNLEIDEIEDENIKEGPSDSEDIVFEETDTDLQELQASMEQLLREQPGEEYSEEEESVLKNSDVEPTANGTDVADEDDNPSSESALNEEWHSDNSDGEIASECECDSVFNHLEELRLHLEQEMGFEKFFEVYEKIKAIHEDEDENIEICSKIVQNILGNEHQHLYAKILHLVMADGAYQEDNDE
# [3] = target: T2, Serine/threonine-protein kinase Nek1 (Homo sapiens); conditions: at 1 µM
# [4] = target: T3, Serine/threonine-protein kinase Nek2 (Homo sapiens) (UniProt P51955); conditions: at 0.1 µM
# T3 sequence (whole entry): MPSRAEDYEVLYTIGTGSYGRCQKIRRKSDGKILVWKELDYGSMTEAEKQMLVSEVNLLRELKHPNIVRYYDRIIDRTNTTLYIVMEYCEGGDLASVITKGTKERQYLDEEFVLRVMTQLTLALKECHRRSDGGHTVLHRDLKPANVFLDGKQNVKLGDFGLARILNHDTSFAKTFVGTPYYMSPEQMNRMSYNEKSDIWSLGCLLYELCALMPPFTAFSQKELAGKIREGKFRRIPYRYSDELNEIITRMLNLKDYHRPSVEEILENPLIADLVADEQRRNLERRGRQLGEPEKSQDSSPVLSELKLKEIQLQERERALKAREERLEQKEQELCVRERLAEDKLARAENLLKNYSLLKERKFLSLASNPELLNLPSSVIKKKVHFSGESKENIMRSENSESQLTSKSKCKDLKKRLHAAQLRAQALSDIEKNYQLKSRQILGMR
# [5] = target: T3, Serine/threonine-protein kinase Nek2 (Homo sapiens); conditions: at 1 µM
# [6] = target: Serine/threonine-protein kinase Nek6 (Homo sapiens) (UniProt Q9HC98); conditions: at 0.1 µM
# [7] = target: Serine/threonine-protein kinase Nek6 (Homo sapiens) (UniProt Q9HC98); conditions: at 1 µM
# [8] = target: Serine/threonine-protein kinase Nek7 (Homo sapiens) (UniProt Q8TDX7); conditions: at 0.1 µM
# [9] = target: Serine/threonine-protein kinase Nek7 (Homo sapiens) (UniProt Q8TDX7); conditions: at 1 µM
# [10] = target: T4, Serine/threonine-protein kinase Nek9 (Homo sapiens) (UniProt Q8TD19); conditions: at 0.1 µM
# T4 sequence (whole entry): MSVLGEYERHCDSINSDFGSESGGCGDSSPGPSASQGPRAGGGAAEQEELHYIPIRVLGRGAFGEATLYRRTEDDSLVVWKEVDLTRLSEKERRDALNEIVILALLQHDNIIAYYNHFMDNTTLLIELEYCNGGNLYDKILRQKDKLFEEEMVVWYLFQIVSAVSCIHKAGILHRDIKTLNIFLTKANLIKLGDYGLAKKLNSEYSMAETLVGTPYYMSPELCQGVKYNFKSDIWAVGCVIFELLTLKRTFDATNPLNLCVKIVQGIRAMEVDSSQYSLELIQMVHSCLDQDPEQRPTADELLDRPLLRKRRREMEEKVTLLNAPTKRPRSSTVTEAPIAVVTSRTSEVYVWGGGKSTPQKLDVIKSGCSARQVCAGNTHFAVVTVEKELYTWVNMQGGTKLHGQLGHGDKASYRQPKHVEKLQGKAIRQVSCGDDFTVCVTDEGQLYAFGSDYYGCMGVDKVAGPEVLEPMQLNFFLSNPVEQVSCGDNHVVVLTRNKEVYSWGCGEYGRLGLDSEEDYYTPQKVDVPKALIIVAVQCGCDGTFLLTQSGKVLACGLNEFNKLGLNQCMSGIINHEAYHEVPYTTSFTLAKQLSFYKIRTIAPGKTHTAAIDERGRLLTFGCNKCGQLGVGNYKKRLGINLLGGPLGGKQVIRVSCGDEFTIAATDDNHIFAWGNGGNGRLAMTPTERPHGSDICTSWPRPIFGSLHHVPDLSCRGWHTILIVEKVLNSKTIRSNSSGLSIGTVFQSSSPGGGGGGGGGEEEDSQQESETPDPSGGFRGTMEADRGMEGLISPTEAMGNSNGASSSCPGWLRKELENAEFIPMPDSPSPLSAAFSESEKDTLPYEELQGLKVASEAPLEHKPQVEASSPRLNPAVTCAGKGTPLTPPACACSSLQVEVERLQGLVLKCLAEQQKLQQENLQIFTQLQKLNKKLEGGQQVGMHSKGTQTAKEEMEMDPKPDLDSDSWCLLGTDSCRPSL
# [11] = target: T4, Serine/threonine-protein kinase Nek9 (Homo sapiens); conditions: at 1 µM
# [12] = target: Serine/threonine-protein kinase PLK1 (Homo sapiens) (UniProt P53350); conditions: at 0.1 µM
# [13] = target: Serine/threonine-protein kinase PLK1 (Homo sapiens) (UniProt P53350); conditions: at 1 µM
# [14] = target: T5, Dual specificity protein kinase TTK (Homo sapiens) (UniProt P33981); conditions: at 0.1 µM
# T5 sequence (whole entry): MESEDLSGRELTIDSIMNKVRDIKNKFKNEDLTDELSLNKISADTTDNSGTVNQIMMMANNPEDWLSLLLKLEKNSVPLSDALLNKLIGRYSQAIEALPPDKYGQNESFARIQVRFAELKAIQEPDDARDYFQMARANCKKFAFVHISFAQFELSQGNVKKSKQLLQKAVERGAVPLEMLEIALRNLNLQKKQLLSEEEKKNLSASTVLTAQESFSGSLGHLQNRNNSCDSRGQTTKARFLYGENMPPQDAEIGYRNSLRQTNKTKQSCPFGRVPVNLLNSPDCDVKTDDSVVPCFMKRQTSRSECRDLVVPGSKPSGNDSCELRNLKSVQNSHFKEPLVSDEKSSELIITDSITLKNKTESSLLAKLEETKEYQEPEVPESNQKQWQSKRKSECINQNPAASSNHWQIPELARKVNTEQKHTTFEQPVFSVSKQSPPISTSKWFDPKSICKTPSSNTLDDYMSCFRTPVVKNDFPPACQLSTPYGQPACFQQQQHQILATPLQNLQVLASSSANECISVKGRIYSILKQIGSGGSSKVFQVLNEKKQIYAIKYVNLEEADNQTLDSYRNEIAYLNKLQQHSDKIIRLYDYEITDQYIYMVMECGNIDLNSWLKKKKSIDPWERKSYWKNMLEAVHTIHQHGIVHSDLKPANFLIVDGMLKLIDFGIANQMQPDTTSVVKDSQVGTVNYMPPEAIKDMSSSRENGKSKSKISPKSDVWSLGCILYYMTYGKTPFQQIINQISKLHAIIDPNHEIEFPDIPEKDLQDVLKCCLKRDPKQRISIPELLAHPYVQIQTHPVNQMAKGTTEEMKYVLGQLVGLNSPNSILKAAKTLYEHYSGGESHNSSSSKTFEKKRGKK
# [15] = system: T6, Receptor-type tyrosine-protein kinase FLT3 (Homo sapiens), P36888 [D835Y]; conditions: at 1 µM
# T6 sequence (whole entry): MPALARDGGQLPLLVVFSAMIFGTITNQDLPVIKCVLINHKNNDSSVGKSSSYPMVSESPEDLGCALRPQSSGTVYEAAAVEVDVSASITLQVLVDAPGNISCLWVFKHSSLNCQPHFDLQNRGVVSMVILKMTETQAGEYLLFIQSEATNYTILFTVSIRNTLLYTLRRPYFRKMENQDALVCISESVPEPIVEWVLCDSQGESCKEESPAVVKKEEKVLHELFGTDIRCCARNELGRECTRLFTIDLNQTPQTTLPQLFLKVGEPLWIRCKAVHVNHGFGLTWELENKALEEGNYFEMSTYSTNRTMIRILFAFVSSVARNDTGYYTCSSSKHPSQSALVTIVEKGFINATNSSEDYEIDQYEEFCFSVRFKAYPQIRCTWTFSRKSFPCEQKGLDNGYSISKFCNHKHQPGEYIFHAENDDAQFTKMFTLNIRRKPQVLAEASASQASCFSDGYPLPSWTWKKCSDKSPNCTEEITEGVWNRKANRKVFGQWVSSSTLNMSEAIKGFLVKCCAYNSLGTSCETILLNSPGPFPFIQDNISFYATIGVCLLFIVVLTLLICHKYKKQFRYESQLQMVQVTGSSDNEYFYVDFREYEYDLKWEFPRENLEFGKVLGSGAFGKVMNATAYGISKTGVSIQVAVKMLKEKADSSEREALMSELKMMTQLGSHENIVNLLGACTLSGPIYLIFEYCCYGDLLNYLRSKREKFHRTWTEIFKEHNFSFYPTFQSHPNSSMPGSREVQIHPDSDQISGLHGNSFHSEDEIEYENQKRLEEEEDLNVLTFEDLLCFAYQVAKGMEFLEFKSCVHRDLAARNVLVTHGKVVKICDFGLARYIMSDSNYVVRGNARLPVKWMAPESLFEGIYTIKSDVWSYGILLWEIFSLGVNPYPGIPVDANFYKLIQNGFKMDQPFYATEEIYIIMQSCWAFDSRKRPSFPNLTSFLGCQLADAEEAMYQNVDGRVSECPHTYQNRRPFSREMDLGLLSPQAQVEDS
# [16] = target: Vascular endothelial growth factor receptor 3 (Homo sapiens) (UniProt P35916); conditions: at 0.1 µM
# [17] = target: Vascular endothelial growth factor receptor 3 (Homo sapiens) (UniProt P35916); conditions: at 1 µM
# [18] = target: Macrophage colony-stimulating factor 1 receptor (Homo sapiens) (UniProt P07333); conditions: at 0.1 µM
# [19] = target: Macrophage colony-stimulating factor 1 receptor (Homo sapiens) (UniProt P07333); conditions: at 1 µM
# [20] = target: Tyrosine-protein kinase Fyn (Homo sapiens) (UniProt P06241); conditions: at 0.1 µM
# Tyrosine-protein kinase Fyn (Homo sapiens), sequence (P06241 2-537 limits assumed): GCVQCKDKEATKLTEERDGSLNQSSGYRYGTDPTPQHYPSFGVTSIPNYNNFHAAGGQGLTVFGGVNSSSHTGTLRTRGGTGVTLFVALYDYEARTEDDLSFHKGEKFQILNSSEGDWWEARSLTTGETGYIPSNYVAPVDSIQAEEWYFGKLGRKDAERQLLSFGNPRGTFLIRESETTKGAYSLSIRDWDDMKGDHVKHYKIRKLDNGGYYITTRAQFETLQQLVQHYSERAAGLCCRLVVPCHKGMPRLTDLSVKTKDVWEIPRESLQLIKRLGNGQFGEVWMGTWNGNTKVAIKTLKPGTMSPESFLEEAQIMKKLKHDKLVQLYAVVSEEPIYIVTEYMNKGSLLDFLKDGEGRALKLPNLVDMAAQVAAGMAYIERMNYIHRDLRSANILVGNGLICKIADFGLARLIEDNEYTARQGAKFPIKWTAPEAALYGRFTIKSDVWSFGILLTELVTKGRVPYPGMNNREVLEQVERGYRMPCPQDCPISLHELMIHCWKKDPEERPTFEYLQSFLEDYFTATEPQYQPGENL
# Vascular endothelial growth factor receptor 3 (Homo sapiens), sequence (P35916 whole entry): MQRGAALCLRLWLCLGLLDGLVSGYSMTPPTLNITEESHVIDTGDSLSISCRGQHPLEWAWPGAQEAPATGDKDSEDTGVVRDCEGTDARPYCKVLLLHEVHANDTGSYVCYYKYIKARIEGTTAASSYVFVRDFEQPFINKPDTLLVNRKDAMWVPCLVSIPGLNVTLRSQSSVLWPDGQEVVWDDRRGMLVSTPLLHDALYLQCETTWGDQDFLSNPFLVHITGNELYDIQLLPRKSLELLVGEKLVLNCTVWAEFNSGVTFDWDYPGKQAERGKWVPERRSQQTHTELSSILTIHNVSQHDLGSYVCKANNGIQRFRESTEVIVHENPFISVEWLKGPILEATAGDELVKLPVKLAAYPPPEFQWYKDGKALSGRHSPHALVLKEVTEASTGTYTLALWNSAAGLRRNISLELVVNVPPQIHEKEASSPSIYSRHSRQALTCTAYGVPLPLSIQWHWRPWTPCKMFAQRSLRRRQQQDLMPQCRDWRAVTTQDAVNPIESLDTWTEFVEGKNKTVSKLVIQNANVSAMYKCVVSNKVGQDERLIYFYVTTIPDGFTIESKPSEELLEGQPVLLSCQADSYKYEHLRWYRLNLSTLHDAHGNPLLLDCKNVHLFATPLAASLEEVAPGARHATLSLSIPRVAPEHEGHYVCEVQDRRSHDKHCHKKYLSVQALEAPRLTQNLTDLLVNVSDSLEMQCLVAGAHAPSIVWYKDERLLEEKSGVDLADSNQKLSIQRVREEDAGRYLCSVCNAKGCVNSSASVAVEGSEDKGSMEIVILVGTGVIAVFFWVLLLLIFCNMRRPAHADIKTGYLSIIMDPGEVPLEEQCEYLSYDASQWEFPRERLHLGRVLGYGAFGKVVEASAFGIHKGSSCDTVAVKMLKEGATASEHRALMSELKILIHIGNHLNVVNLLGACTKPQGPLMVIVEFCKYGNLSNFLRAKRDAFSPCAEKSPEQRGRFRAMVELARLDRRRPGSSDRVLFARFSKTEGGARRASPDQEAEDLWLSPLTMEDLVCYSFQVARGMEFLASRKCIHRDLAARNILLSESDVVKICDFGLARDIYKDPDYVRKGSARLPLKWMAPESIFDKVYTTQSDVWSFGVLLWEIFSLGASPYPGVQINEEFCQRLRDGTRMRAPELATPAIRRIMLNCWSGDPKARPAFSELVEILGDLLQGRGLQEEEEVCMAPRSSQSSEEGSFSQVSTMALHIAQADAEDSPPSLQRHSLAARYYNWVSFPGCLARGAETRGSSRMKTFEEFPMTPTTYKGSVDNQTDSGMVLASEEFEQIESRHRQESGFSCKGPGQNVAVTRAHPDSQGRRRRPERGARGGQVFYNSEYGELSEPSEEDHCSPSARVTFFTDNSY
# Serine/threonine-protein kinase PLK1 (Homo sapiens), sequence (P53350 whole entry): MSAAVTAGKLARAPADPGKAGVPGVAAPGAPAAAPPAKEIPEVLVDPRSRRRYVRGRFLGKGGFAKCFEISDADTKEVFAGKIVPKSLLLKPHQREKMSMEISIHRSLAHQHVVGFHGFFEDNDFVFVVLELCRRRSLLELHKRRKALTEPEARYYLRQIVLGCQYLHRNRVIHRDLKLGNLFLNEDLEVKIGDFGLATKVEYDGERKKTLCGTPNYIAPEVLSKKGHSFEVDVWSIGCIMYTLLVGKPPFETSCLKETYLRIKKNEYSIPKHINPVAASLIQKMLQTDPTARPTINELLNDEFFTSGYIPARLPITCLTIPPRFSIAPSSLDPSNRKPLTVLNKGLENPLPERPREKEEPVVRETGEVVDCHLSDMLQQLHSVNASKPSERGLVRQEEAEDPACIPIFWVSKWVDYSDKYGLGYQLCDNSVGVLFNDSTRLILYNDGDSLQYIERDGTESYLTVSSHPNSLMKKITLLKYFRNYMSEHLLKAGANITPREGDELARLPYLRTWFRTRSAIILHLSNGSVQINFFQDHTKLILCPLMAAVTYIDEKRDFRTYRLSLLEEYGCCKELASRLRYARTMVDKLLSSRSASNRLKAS
# Serine/threonine-protein kinase Nek6 (Homo sapiens), sequence (Q9HC98 whole entry): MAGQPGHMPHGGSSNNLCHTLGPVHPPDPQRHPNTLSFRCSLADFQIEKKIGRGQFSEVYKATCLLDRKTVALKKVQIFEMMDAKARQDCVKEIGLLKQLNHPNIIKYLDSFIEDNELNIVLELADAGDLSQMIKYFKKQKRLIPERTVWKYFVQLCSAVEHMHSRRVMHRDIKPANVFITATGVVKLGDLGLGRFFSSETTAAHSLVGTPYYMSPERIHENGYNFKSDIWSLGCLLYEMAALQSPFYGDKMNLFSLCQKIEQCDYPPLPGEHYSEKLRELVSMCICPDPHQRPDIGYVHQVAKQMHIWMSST
# Serine/threonine-protein kinase Nek7 (Homo sapiens), sequence (Q8TDX7 whole entry, looked up): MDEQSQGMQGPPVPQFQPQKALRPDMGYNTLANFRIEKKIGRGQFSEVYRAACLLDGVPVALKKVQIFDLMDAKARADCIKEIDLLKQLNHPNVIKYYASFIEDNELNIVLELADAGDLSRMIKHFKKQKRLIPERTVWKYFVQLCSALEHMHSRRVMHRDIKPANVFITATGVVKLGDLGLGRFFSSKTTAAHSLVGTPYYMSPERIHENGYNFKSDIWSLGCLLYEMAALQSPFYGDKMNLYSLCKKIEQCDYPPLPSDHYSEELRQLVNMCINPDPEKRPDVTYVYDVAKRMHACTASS
# Macrophage colony-stimulating factor 1 receptor (Homo sapiens), sequence (P07333 whole entry): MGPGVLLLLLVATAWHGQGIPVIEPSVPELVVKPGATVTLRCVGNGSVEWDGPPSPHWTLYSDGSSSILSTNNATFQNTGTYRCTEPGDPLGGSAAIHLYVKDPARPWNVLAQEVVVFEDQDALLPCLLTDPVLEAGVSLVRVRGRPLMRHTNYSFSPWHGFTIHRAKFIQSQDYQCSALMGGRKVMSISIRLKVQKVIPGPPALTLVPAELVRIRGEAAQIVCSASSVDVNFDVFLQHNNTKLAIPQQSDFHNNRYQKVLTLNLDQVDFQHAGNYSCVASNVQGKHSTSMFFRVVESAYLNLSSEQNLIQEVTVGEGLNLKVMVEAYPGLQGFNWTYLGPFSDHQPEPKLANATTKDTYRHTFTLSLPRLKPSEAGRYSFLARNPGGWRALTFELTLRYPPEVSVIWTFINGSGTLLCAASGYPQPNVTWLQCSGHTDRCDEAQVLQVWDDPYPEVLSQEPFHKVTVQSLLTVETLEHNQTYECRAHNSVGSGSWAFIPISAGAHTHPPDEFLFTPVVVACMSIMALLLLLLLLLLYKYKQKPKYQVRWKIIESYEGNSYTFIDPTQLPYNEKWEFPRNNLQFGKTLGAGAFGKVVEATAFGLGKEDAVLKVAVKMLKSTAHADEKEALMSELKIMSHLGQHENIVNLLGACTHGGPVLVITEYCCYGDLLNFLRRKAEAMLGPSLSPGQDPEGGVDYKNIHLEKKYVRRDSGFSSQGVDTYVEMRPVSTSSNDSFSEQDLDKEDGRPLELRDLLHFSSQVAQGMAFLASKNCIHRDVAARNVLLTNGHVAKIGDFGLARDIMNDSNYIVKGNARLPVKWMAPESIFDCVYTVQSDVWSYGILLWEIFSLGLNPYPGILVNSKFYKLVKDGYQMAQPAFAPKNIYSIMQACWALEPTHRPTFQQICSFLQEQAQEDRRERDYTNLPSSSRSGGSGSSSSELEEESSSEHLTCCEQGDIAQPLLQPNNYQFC
Structure (SMILES),inhibition [1] [%],inhibition [2] [%],inhibition [3] [%],inhibition [4] [%],inhibition [5] [%],inhibition [6] [%],inhibition [7] [%],inhibition [8] [%],inhibition [9] [%],inhibition [10] [%],inhibition [11] [%],inhibition [12] [%],inhibition [13] [%],inhibition [14] [%],inhibition [15] [%],inhibition [16] [%],inhibition [17] [%],inhibition [18] [%],inhibition [19] [%],inhibition [20] [%]
c1ccc(-c2nc3n(c2-c2ccc4c(c2)OCO4)CCC3)nc1,1.63,2.25,1.34,2.03,3.36,1.4,-0.68,4.7,3.16,4.73,0.13,1.59,1.37,4.41,4.03,13.3,15.8,4.57,1.74,1.85
COc1cc(/C=N/Nc2ncnc3[nH]ncc23)ccc1O,96.3,3.25,12,3.52,4.62,4.45,5.85,4.07,5.51,0.45,7.86,0.7,7.67,4.54,34,2.46,26.1,7.59,34.4,8.72
CCc1nn2ncccc2c1-c1ccnc(NC2CC2)n1,6.61,3.1,4.93,3.32,3.36,2.16,3.98,1.99,3.9,2.26,9.21,1.29,4.87,-1.9,8.73,4.93,4.12,2.72,4.83,1.74
